# Screens from PubChem BioAssay.
# S1P3 antagonist = blocks the human S1P3 receptor. CHO S1P3 NFAT-BLA reporter, FRET fluorescence, antagonist mode. inhibition, % at 4.98 µM. hit rate 0.27% among 170,000. AID 485;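 active = inhibition above the plate cutoff, the mean inhibition of test wells on that plate plus 3 SD, cut at about 28% in these data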;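 note: cells challenged with S1P at its EC80 of 0.8 µM; blue over green emission ratio from cleaved BLA substrate after 4 h stimulation; 0% = S1P-stimulated wells and 100% = unstimulated DMSO-only wells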
# Target sequence (Q99500 whole entry, looked up): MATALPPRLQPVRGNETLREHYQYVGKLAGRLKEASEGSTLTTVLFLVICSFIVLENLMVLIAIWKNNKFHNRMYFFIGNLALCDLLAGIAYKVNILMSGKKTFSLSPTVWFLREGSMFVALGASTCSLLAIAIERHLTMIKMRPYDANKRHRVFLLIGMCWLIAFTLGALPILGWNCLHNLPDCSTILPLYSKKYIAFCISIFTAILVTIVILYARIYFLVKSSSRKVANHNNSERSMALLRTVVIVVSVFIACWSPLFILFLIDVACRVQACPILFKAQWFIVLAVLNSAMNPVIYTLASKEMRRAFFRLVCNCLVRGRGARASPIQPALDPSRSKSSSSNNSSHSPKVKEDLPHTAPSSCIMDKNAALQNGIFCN
# S1P4 antagonist = human S1P4 receptor antagonism; O95977; S1P4-expressing cells, antagonist mode, reporter read-out; inhibition, % at 4.98 µM; hit rate 0.26% among 220,000; AID 1510; in the data active = inhibition above about 29%;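 note: 0% = wells stimulated with agonist and 100% = vehicle wells without agonist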
# AI-2 QS modul = Vibrio harveyi AI-2 quorum sensing modulation; AID 2094; activity change, % at 7.5 µM; hit rate 0.4% among 300,000; Vibrio harveyi JMH597 AI-2 luminescence/OD600 ratio, 9 h; stronger effect = lower value; strain lacks LuxN and CqsS sensors; 0 = neutral-control median; in the data active = activity change below about -75%, passing the limit was not always enough;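 note: luminescence divided by OD600 gain over 9 h not by final OD600 alone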
# Hsp70 act = Hsp70 transcriptional activation, primary screen; HeLa Hsp70 promoter luciferase reporter, luminescence; scaled: vehicle 0, proteasome-inhibitor control 100%; hit rate 0.04% among 200,000; activation, % at 10 µM; AID 1203;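 active = activation above the mean across all tested compounds plus 3 SD, cutoff set per campaign, cut at about 5.5% in these data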;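 note: 100% = MG132 at 30 µM as the positive control and 0% = DMSO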
# S1P4 ag = activates the human S1P4 receptor; hit rate 0.35% among 220,000; activation, % at 4.98 µM; O95977; S1P4-expressing cell line, agonist reporter assay; in the data active = activation above about 11%;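 note: 0% = DMSO vehicle and 100% = reference agonist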
# JMH597 growth rt = retest: inhibitors of Vibrio harveyi JMH597 growth; OD600 absorbance, 9 h; lacks LuxN and CqsS sensors; shares compounds with AI-2 QS modul; growth inhibition, % at 7.5 µM; hit rate 1% among 750;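 active = every replicate shows growth inhibition above 50%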
# BB721 lum counter = retest counter-screen: luminescence loss in constitutive-on quorum sensing strain BB721. shares compounds with AI-2 QS modul. Vibrio harveyi BB721 luminescence, 9 h. inhibition, % at 7.5 µM. hit rate 95% among 750. AID 2727;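 active = inhibition above about 80% in every replicate, not just on average, limit read from the data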
# BB721 growth = retest Vibrio harveyi BB721 growth inhibition | hit rate 3% among 750 | shares compounds with AI-2 QS modul | growth inhibition, % at 7.5 µM | OD600 absorbance, 9 h;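 active = every replicate shows growth inhibition above 50%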
# AI-2 QS JMH597 = Vibrio harveyi AI-2 signaling luminescence modulation – JMH597 strain, confirmation; Vibrio harveyi JMH597 AI-2 quorum sensing luminescence, 9 h; luxN and CqsS knockout, AI-2 only; shares compounds with AI-2 QS modul; hit rate 97% among 750; AID 2736; inhibition, % at 7.5 µM;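 active = every replicate shows more than 75% inhibition of signal versus neutral control wells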
# The depositor's hits bear a star; u = inconclusive; x = no result shown. Compounds with a hit are over-represented: about 0.97% of the library has one in this group of screens.
SMILES,S1P3 antagonist,S1P4 antagonist,AI-2 QS modul,Hsp70 act,S1P4 ag,JMH597 growth rt,BB721 lum counter,BB721 growth,AI-2 QS JMH597
O=C(COc1nncc2ccccc12)Nc1ccc(F)c(F)c1,-22,-11,-96*,0,0,-23,99*,-18,99*
COc1cccc(-n2nc(C(N)=O)c(O)cc2=O)c1,-21,0,18,0,-1,x,x,x,x
CC1(c2ccc(OC(F)F)cc2)NC(=O)N(CC(=O)Nc2ccc(Cl)cc2F)C1=O (stereo not drawn),x,x,-94*,x,x,5,96*,-7,96*
CCc1ccc(NC(=O)COc2ccc(Br)cn2)cc1,-4,-4,-84*,0,-2,-16,95*,1,96*
Cc1cccc(OCc2nnc(SCC(=O)N3CC(=O)Nc4ccccc43)o2)c1,1,-20,-93*,0,0,1,96*,0,98*
O=C(C1CCCN(Cc2ccc([N+](=O)[O-])cc2)C1)N1CCCCC1 (stereo not drawn),x,x,14,x,x,x,x,x,x
Cc1ccc2c(c1)Oc1ccccc1C=C2C(=O)O,-25,-7,1,0,-1,x,x,x,x
CCCCCC(=O)NC(=S)Nc1cccc(C(C)=O)c1,-5,-17,-95*,0,-2,-14,95*,19,96*
Cc1nn(CCCC(=O)NCCc2ccc(Cl)cc2)c(=O)c2nn(-c3ccccc3)c(C)c12,x,x,19,x,x,x,x,x,x
CCCCCCCCCCn1c2c(c(=N)c3c1CCC3)CCC2,x,-4,30,0,0,x,x,x,x
COc1ccc(-c2cc(COc3ccccc3)on2)cc1,-11,-16,-89*,0,1,13,97*,-17,98*
O=C(Cc1ccc(Br)cc1)Nc1cccc(Cl)c1,16,-29,-82*,0,-2,-20,88*,7,88*
CC1(C)CC(CC(=O)Nc2ccc([N+](=O)[O-])cc2)C(=O)O1 (stereo not drawn),x,7,17,0,-2,x,x,x,x
O=C(COc1ccccc1Cl)N1CCN(C(=O)c2ccco2)CC1,x,x,22,x,x,x,x,x,x
NS(=O)(=O)c1cccc(NC(=O)Cn2cnc3ccccc3c2=O)c1,x,16,-85*,0,2,18,93*,-3,95*
O=C(/C=C/c1ccccc1Cl)NCc1ccccc1,x,11,-94*,0,2,4,98*,17,99*
O=C(COC(=O)c1ccc(F)cc1F)NCCNC(=O)COC(=O)c1ccc(F)cc1F,x,x,19,x,x,x,x,x,x
COc1cc2c3nnc(-c4ccc(F)cc4)c-3cn(Cc3ccccc3F)c2cc1OC,2,-8,x,0,1,x,x,x,x
CCOC(=O)c1sc(NC(=O)COC(=O)c2ccco2)nc1C,-63,2,-89*,0,0,10,97*,-5,98*
O=C(Nc1cnn(Cc2ccc(Cl)cc2)c1)c1cccs1,1,-15,-89*,x,1,26,96*,-9,97*
CN1CCN(S(=O)(=O)c2ccc(Oc3ccc(Br)cc3F)nc2)CC1,x,x,-84*,x,x,6,82*,-29,99*
Cc1cccc(-c2noc(CCc3ccccc3)n2)c1,-28,8,-78*,0,1,17,94*,0,96*
Nc1nc(-c2ccc(Oc3ccccc3)cc2)cs1,x,x,-95*,x,x,-32,96*,-94,98*
Cc1ccc(OCc2nc(-c3cccnc3)no2)cc1C,-6,-18,-94*,0,0,2,98*,3,99*
Cc1ccc(/C(N)=N/OC(=O)Cc2ccccc2)cc1,12,-10,-67,0,0,x,x,x,x
SMILES,S1P3 antagonist,S1P4 antagonist,AI-2 QS modul,Hsp70 act,S1P4 ag,JMH597 growth rt,BB721 lum counter,BB721 growth,AI-2 QS JMH597
CCN(CC)c1ccc2cc(C(C)=O)c(=O)oc2c1,x,7,19,0,5,x,x,x,x
Cc1cccc(OCc2cc(-c3ccccc3)no2)c1C,x,x,-96*,x,x,25,99*,33,99*
COc1ccc(C(=O)NCC(=O)N/N=C/c2cn(C)c3ccccc23)cc1OC,x,x,22,x,x,x,x,x,x
C=CCn1c(CCNC(=O)c2ccc(Cl)c(Cl)c2)nnc1SCCOc1ccc(OC)cc1,x,4,-84*,0,0,61,90*,37,94*
O=C1COc2ccc(C(=O)COC(=O)/C=C/c3ccc(Br)o3)cc2N1,x,x,-96*,x,x,12,99*,1,99*
CCN(CC)C(=O)Oc1ccc2c(c1)O/C(=C\c1ccco1)C2=O,x,x,5,x,x,x,x,x,x
Oc1ccc2ccccc2c1N=Nc1ccccc1F,-10,1,18,x,1,x,x,x,x
O=C(Nc1ccc2nc(-c3ccco3)c(-c3ccco3)nc2c1)NC1CC1,x,2,10,0,1,x,x,x,x
O=C(Cn1cnc2c(cnn2-c2ccccc2)c1=O)OCc1ccccc1,-4,-15,43,0,-2,x,x,x,x
Cc1scc(C(=O)N/N=C/c2ccco2)c1C,x,-11,18,0,-1,x,x,x,x
CN(CC1CCOCC1)C(=O)CC1C(=O)NCCN1CC(c1ccccc1)c1ccccc1 (stereo not drawn),x,x,22,x,x,x,x,x,x
O=C(Nc1ccccc1F)C1CC1c1ccccc1 (stereo not drawn),-8,-17,-84*,0,0,2,92*,-27,93*
CN1C(=O)C(C)(C)c2cc(S(=O)(=O)N3CCN(c4cccc(Cl)c4)CC3)ccc21,x,x,32,x,x,x,x,x,x
COc1ccccc1CNC(=O)COc1ccc(S(=O)(=O)N2CCCC2)cc1,x,x,u,x,x,19,85*,8,93*
Cc1ccc(NC(=O)CN(C)C(=O)Cc2ccc(Cl)c(Cl)c2)cc1,x,x,22,x,x,x,x,x,x
CCCc1cc(C(=O)Nc2ccc(F)c(Cl)c2)no1,x,x,-82*,x,x,38,96*,-78,97*
Cc1cc(C(=O)OCC(=O)Nc2ccccc2F)c(C)o1,x,-17,-48,0,1,x,x,x,x
O=C(CCN1N=C(c2ccccc2)CCC1=O)NCC1CCCO1 (stereo not drawn),x,x,26,x,x,x,x,x,x
COc1ccc(CNC(=O)Nc2ccccc2)cc1,5,-11,-88*,x,2,5,95*,22,96*
C=Cn1c(C(=O)O)ccc1-c1ccc(CC)cc1,1,11,-87*,x,0,26,16,10,100*
